In all, about 5,500 compounds went through this assay and about 2,000 (36%) were called active. Another 18% or so got no clear call; they are omitted. Rule as the data show it: active = normalized growth mostly below about 0.91 (no sharp cut-off); inconclusive = no clear call, values can overlap the other calls; inactive = mostly above about 0.92. This is one part of the list.
Experiment: chemical genetic growth profiling, strain panel (AID 1159580);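 also: tested at 20 µM; growth read once vehicle control cultures reached saturation at 30 °C; 1 = growth at the plate median or of vehicle wells; lower values mean less growth of the strain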
Details: growth OD
[1] = S. cerevisiae deletion strains, locus YAL013W, strain DEP1, hits give low values
[2] = S. cerevisiae deletion strains, locus YDR150W, strain NUM1, hits give low values
[3] = S. cerevisiae deletion strains, locus YJR075W, strain HOC1, hits give low values
[4] = S. cerevisiae deletion strains, locus YMR263W, strain SAP30, hits give low values
[5] = S. cerevisiae deletion strains, locus YNL153C, strain GIM3, hits give low values
[6] = S. cerevisiae deletion strains, locus YPL241C, strain CIN2, hits give low values

Measured: normalized growth

CC1Cc2cc3c(cc2C(c2ccc(N)cc2)=NN1)OCO3 (centres undefined)
inactive: [1] 0.958 | S. cerevisiae deletion strains, locus YAL040C, strain CLN3, hits give low values 0.946 | S. cerevisiae deletion strains, locus YCL061C, strain MRC1 (second series), hits give low values 0.991 | [2] 0.995 | S. cerevisiae deletion strains, locus YDR363W, strain ESC2, hits give low values 0.989 | S. cerevisiae deletion strains, locus YER002W, strain NOP16, hits give low values 0.991 | [3] 0.97 | [4] 0.982 | [5] 0.979 | S. cerevisiae deletion strains, locus YNL175C, strain NOP13, hits give low values 0.996 | S. cerevisiae deletion strains, locus YNL197C, strain WHI3, hits give low values 0.999 | S. cerevisiae deletion strains, locus YNL224C, strain SQS1, hits give low values 0.996 | [6] 0.986

CCCSP(=O)(OCC)SCCC
inactive: [1] 1.01 | S. cerevisiae deletion strains, locus YBR021W, strain FUR4, hits give low values 1 | S. cerevisiae deletion strains, locus YBR229C, strain ROT2, hits give low values 1.02 | S. cerevisiae deletion strains, locus YCL029C, strain bik1, hits give low values 0.988 | S. cerevisiae deletion strains, locus YDL035C, strain GPR1, hits give low values 1.02 | S. cerevisiae deletion strains, locus YDL074C, strain BRE1, hits give low values 1.07 | S. cerevisiae deletion strains, locus YDL101C, strain DUN1, hits give low values 1.02 | S. cerevisiae deletion strains, locus YDL134C, strain PPH21, hits give low values 1.02 | S. cerevisiae deletion strains, locus YDL185W, strain tfp1, hits give low values 0.984 | S. cerevisiae deletion strains, locus YDL192W, strain arf1, hits give low values 0.988 | S. cerevisiae deletion strains, locus YDR101C, strain arx1, hits give low values 0.99 | [2] 1.02 | S. cerevisiae deletion strains, locus YDR162C, strain NBP2, hits give low values 1.02 | S. cerevisiae deletion strains, locus YDR318W, strain mcm21, hits give low values 0.995 | S. cerevisiae deletion strains, locus YDR388W, hits give low values 0.995 | S. cerevisiae deletion strains, locus YDR502C, strain sam2, hits give low values 0.996 | S. cerevisiae deletion strains, locus YEL061C, strain CIN8, hits give low values 1.02 | S. cerevisiae deletion strains, locus YER110C, hits give low values 0.983 | S. cerevisiae deletion strains, locus YER155C, strain BEM2, hits give low values 1.03 | S. cerevisiae deletion strains, locus YER167W, strain BCK2, hits give low values 0.994 | S. cerevisiae deletion strains, locus YGL078C, strain dbp3, hits give low values 0.964 | S. cerevisiae deletion strains, locus YGL086W, strain mad1, hits give low values 0.994 | S. cerevisiae deletion strains, locus YGL248W, strain PDE1, hits give low values 1.03 | S. cerevisiae deletion strains, locus YGR078C, strain PAC10, hits give low values 1.02 | S. cerevisiae deletion strains, locus YGR135W, strain pre9, hits give low values 0.98 | S. cerevisiae deletion strains, locus YGR229C, strain SMI1, hits give low values 1.03 | S. cerevisiae deletion strains, locus YGR252W, strain gcn5, hits give low values 0.927 | S. cerevisiae deletion strains, locus YHR030C, strain SLT2, hits give low values 1.02 | S. cerevisiae deletion strains, locus YHR079C, strain IRE1 (second series), hits give low values 0.982 | S. cerevisiae deletion strains, locus YHR094C, strain hxt1, hits give low values 0.978 | S. cerevisiae deletion strains, locus YHR129C, strain ARP1, hits give low values 1.02 | S. cerevisiae deletion strains, locus YHR200W, strain rpn10, hits give low values 0.982 | S. cerevisiae deletion strains, locus YIL066C, strain RNR3, hits give low values 1.03 | S. cerevisiae deletion strains, locus YIL073C, strain SPO22, hits give low values 0.996 | S. cerevisiae deletion strains, locus YIL125W, strain kgd1, hits give low values 0.987 | S. cerevisiae deletion strains, locus YIR030C, strain dcg1, hits give low values 0.976 | S. cerevisiae deletion strains, locus YJL095W, strain BCK1, hits give low values 1.04 | S. cerevisiae deletion strains, locus YJL134W, strain LCB3, hits give low values 1.01 | S. cerevisiae deletion strains, locus YJL168C, strain set2, hits give low values 0.981 | S. cerevisiae deletion strains, locus YJL187C, strain SWE1 (second series), hits give low values 1.01 | S. cerevisiae deletion strains, locus YJR043C, strain POL32, hits give low values 1.02 | [3] 1.03 | S. cerevisiae deletion strains, locus YKL009W, strain mrt4, hits give low values 1.01 | S. cerevisiae deletion strains, locus YKL068W, hits give low values 0.996 | S. cerevisiae deletion strains, locus YKL085W, strain MDH1 (second series), hits give low values 0.99 | S. cerevisiae deletion strains, locus YKL085W, strain MDH1, hits give low values 0.99 | S. cerevisiae deletion strains, locus YKL190W, strain CNB1, hits give low values 1 | S. cerevisiae deletion strains, locus YKR001C, strain vps1, hits give low values 0.982 | S. cerevisiae deletion strains, locus YLR039C, strain RIC1, hits give low values 1.02 | S. cerevisiae deletion strains, locus YLR058C, strain SHM2, hits give low values 1.01 | S. cerevisiae deletion strains, locus YLR102C, strain apc9, hits give low values 0.977 | S. cerevisiae deletion strains, locus YLR262C, strain YPT6, hits give low values 1.02 | S. cerevisiae deletion strains, locus YLR268W, strain sec22, hits give low values 0.994 | S. cerevisiae deletion strains, locus YLR330W, strain CHS5, hits give low values 1.02 | S. cerevisiae deletion strains, locus YLR342W, strain FKS1 (second series), hits give low values 0.995 | S. cerevisiae deletion strains, locus YLR371W, strain rom2, hits give low values 0.981 | S. cerevisiae deletion strains, locus YLR418C, strain cdc73, hits give low values 0.999 | S. cerevisiae deletion strains, locus YML016C, strain PPZ1, hits give low values 1.02 | S. cerevisiae deletion strains, locus YML032C, strain rad52, hits give low values 0.983 | S. cerevisiae deletion strains, locus YML124C, strain tub3, hits give low values 0.989 | S. cerevisiae deletion strains, locus YMR078C, strain ctf18, hits give low values 0.983 | S. cerevisiae deletion strains, locus YMR223W, strain ubp8, hits give low values 0.974 | [4] 1.03 | S. cerevisiae deletion strains, locus YMR307W, strain GAS1, hits give low values 1.01 | S. cerevisiae deletion strains, locus YNL067W, strain RPL9B, hits give low values 1.02 | S. cerevisiae deletion strains, locus YNL128W, strain TEP1, hits give low values 1.03 | [5] 1.02 | S. cerevisiae deletion strains, locus YNL233W, strain BNI4, hits give low values 1.01 | S. cerevisiae deletion strains, locus YNL250W, strain rad50, hits give low values 0.984 | S. cerevisiae deletion strains, locus YNL271C, strain bni1, hits give low values 0.974 | S. cerevisiae deletion strains, locus YNL298W, strain CLA4, hits give low values 0.977 | S. cerevisiae deletion strains, locus YNL307C, strain MCK1, hits give low values 0.979 | S. cerevisiae deletion strains, locus YNL322C, strain KRE1, hits give low values 1.01 | S. cerevisiae deletion strains, locus YNR052C, strain pop2, hits give low values 0.971 | S. cerevisiae deletion strains, locus YOL006C, strain TOP1, hits give low values 1.05 | S. cerevisiae deletion strains, locus YOL012C, strain htz1 0.903 | S. cerevisiae deletion strains, locus YOL147C, strain pex11, hits give low values 0.991 | S. cerevisiae deletion strains, locus YOR061W, strain CKA2, hits give low values 1.01 | S. cerevisiae deletion strains, locus YOR069W, strain VPS5, hits give low values 1.01 | S. cerevisiae deletion strains, locus YOR136W, strain idh2, hits give low values 0.998 | S. cerevisiae deletion strains, locus YOR144C, strain elg1, hits give low values 0.999 | S. cerevisiae deletion strains, locus YOR184W, strain ser1, hits give low values 0.975 | S. cerevisiae deletion strains, locus YOR316C, strain cot1, hits give low values 0.99 | S. cerevisiae deletion strains, locus YPL055C, strain LGE1, hits give low values 1.03 | [6] 1.01 | S. cerevisiae deletion strains, locus YPR119W, strain clb2, hits give low values 0.985 | S. cerevisiae deletion strains, locus YPR141C, strain kar3, hits give low values 0.987 | S. cerevisiae deletion strains, locus YPR163C, strain tif3, hits give low values 0.986 | S. cerevisiae deletion strains, locus YPR167C, strain met16, hits give low values 0.985 | S. cerevisiae deletion strains, strain wtn01, hits give low values 0.987 | S. cerevisiae strains, strain wild type, hits give low values 1.02

Source: PubChem BioAssay AID1159580 (chemical genetic matrix, 2015)
